Test results from the supplement of paper PMC6555819.

Columns and labels:
Test in all cases: PBM binding z-score (relative to random genomic background probes); higher = stronger binding; sequences stand for … in GC…GCGATTGACAGCGTAGAATGAAGG
[1] = system: PPARg:RXRa DBDmut IVT, anti-RXR (DBD mutation: RXRa K156A/R161A, NR concentration 270 nM, RXRa partner concentration 90 nM)
Procedure, shortened: (§1)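 Custom Agilent 4×180K protein-binding microarrays carried double-stranded probes, each with a 34-nt variable region. These regions held direct-repeat seeds, single-nucleotide variants, half-site ablations and random human genomic background sequences. Ligand-free nuclear receptor dimers were incubated on the arrays for 1 h, antibodies against each partner (one per run) detected binding, and scanned fluorescence was regression-normalized. Binding z-scores take the random background probes as reference.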

[2] = system: PPARg:RXRa IVT, anti-PPARg (NR concentration 270 nM, RXRa partner concentration 90 nM)
Procedure, shortened: as §1

[3] = system: PPARg DBDmut:RXRa IVT, anti-PPARg (DBD mutation: PPARg1 K132A/R137A, NR concentration 270 nM, RXRa partner concentration 90 nM)
Procedure, shortened: as §1

[4] = system: PPARg DBDmut IVT, anti-PPARg (DBD mutation: PPARg1 K132A/R137A, NR concentration 270 nM)
Procedure, shortened: as §1

[5] = system: PPARg homodimer (NR concentration 180 nM)
Procedure, shortened: as §1

[6] = system: PXR:RXRa (NR concentration 270 nM, RXRa partner concentration 90 nM)
Procedure, shortened: as §1

[7] = system: PXR homodimer (NR concentration 270 nM)
Procedure, shortened: as §1

[8] = system: RARa:RXR (NR concentration 270 nM, RXRa partner concentration 90 nM)
Procedure, shortened: as §1

[9] = system: RARa homodimer (NR concentration 270 nM)
Procedure, shortened: as §1

[10] = system: RARb:RXRa (NR concentration 270 nM, RXRa partner concentration 90 nM)
Procedure, shortened: as §1

[11] = system: RARb homodimer (NR concentration 270 nM)
Procedure, shortened: as §1

[12] = system: RARg:RXRa (NR concentration 270 nM, RXRa partner concentration 90 nM)
Procedure, shortened: as §1

[13] = system: RARg homodimer (NR concentration 270 nM)
Procedure, shortened: as §1

[14] = system: RXRa DBDmut IVT, anti-RXR (DBD mutation: RXRa K156A/R161A, NR concentration 90 nM)
Procedure, shortened: as §1

[15] = system: RXRa homodimer (NR concentration 180 nM)
Procedure, shortened: as §1

[16] = system: THRa:RXRa (NR concentration 90 nM, RXRa partner concentration 90 nM)
Procedure, shortened: as §1

[17] = system: THRa homodimer (NR concentration 90 nM)
Procedure, shortened: as §1

[18] = system: VDR homodimer (NR concentration 270 nM)
Procedure, shortened: as §1

Row | Sequence | PBM binding z-score [1] | PBM binding z-score [2] | PBM binding z-score [3] | PBM binding z-score [4] | PBM binding z-score [5] | PBM binding z-score [6] | PBM binding z-score [7] | PBM binding z-score [8] | PBM binding z-score [9] | PBM binding z-score [10] | PBM binding z-score [11] | PBM binding z-score [12] | PBM binding z-score [13] | PBM binding z-score [14] | PBM binding z-score [15] | PBM binding z-score [16] | PBM binding z-score [17] | PBM binding z-score [18]
1 | CCGACTGGGGCAAAGTTACCATAACGCACAGCCA | 3.71 | 3.42 | -0.241 | -0.589 | 0.229 | -0.542 | -0.263 | -0.168 | -0.168 | 0.462 | -0.231 | 0.149 | 0.374 | 0.41 | 0.344 | -0.336 | -0.499 | -0.275
2 | ACTAGCAGGCCAAGATTGGGTCACTCAAACAAAG | 0.594 | 1.6 | -0.903 | -0.363 | 0.0638 | 0.192 | -0.441 | 0.988 | -0.597 | 1.47 | 1.97 | 1.63 | 1.37 | -0.534 | 0.621 | 1.84 | 0.533 | 0.0162
3 | CGTCCAAGGTCAAGGCCAGTGAAAGAGACTCGAA | 2.93 | 3.4 | 0.269 | -0.184 | 2.5 | 3.44 | 0.449 | 4.09 | 0.0458 | 5.19 | 3.8 | 5.88 | 6.13 | 3.31 | 5.24 | 3.71 | 2.15 | 1.61
4 | ACTAGCAGGCGAAGGGTCACTCAAGATTAGTCCG | -0.0679 | 2.22 | -0.671 | -0.597 | 1.88 | 2.32 | -0.24 | 3.29 | -0.0684 | 3.31 | 3.34 | 3.45 | 3.42 | 0.405 | 3.49 | 2.32 | -0.224 | 0.989
5 | AGAACGAGGGCAATGAGTTGATATCACGGGTGGC | 3.27 | 2.39 | 0.947 | -0.37 | 0.0848 | 1.68 | 4.4 | 0.557 | -0.0418 | 1.95 | 1.12 | 1.33 | 1.45 | 2.15 | 1.2 | 1.17 | -0.128 | 2.71
6 | ATCGAAAGGTTGACGAGGTGAGTATACACCGTTT | 0.0825 | 1.03 | 0.76 | 1.04 | 0.684 | 0.914 | 0.374 | 1.25 | 0.63 | 1.79 | 1.28 | 1.47 | 1.51 | 0.0329 | 1.65 | 2.62 | 0.747 | 0.362
7 | TTACCAAGGTGAGCTGGGGTCGTTGATCCAACTC | 0.928 | 2.07 | -0.594 | -0.348 | 0.0514 | 4.52 | 0.268 | 2.72 | -0.868 | 1.55 | 1.42 | 1.31 | 0.493 | -0.222 | 2.1 | 4.38 | 1.23 | 1.84
8 | GCAGACAGGTGAAACACAGGTAACTCAGGGTGGC | 0.926 | 0.641 | -0.0327 | -0.651 | -0.0531 | -0.0674 | -0.462 | 0.56 | -0.402 | 0.685 | 0.58 | 1.37 | 0.385 | -0.322 | 0.982 | 1.28 | -0.504 | -0.7
